Experiments:
Assay in all cases: DAPPL (digital affinity profiling via proximity ligation, sequencing); 10 mM Tris-HCl pH 7.5, 50 mM NaCl, 1 mM DTT, 4% glycerol, room temperature, 30 min; GST-TFs on glutathione beads, 16-mer random dsDNA library, 0.1% formaldehyde crosslink after washing; high values mean tight binding
Conditions in all cases: protein: recombinant; tags: N-terminal GST; dsDNA, one strand shown
FLI1 = molecular target: T1, FLI1 (Homo sapiens, UniProt Q01543 1-452)
T1 sequence: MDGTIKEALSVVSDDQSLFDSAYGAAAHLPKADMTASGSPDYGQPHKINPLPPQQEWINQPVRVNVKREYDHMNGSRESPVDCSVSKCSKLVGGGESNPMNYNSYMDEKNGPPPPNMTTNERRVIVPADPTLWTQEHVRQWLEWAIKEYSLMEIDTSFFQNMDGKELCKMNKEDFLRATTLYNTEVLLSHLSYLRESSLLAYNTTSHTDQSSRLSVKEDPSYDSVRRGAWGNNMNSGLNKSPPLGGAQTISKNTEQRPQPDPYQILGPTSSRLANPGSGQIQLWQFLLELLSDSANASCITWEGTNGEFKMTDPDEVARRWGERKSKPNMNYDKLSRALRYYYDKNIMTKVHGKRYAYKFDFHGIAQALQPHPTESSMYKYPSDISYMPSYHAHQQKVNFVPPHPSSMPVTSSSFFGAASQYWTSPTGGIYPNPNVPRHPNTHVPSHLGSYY
In short: (§1)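 Beads coated with glutathione captured GST-fused human transcription factors that had been expressed in yeast, and the factors were then given DNA barcodes and pooled with a tag-only sample. The pools were incubated with 200 nmole of a random double-stranded 16-mer DNA library in Tris/NaCl/DTT/glycerol buffer for 30 min at room temperature, washed, crosslinked with 0.1% formaldehyde and proximity-ligated with BsaI/T4 ligase at 37 °C for 1 h. PCR amplification and Illumina NextSeq500 sequencing came last. Binding signal is each hexamer's read frequency for a factor divided by its frequency for the tag-only sample.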

ELK1 = molecular target: T2, ELK1 (Homo sapiens, UniProt P19419 1-428)
T2 sequence: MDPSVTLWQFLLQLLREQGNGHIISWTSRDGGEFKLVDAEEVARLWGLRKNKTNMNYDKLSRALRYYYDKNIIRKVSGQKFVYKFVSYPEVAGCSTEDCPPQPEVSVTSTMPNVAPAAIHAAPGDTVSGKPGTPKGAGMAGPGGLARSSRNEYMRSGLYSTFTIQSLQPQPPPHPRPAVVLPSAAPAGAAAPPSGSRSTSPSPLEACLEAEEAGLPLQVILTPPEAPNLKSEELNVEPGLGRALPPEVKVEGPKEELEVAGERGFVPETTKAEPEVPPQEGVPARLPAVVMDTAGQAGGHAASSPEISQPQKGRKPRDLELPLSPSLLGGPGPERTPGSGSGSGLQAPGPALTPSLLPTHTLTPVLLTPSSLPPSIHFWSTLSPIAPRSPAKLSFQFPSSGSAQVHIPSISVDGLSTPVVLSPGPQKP
In short: as §1

GABPA = molecular target: T3, GABPA (Homo sapiens, UniProt Q06546 1-454)
T3 sequence: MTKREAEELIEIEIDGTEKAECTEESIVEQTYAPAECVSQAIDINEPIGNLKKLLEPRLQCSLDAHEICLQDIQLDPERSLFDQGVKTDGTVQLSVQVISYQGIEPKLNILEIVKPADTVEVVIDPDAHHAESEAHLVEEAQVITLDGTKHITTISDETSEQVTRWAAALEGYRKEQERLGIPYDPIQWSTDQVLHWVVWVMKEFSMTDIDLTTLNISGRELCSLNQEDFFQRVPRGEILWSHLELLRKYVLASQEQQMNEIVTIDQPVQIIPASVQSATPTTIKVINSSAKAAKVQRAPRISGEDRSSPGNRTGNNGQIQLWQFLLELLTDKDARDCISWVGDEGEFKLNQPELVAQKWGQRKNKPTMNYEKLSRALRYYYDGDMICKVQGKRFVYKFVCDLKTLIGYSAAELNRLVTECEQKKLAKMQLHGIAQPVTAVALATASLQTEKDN
In short: as §1

ERG = molecular target: T4, ERG (Homo sapiens, UniProt P11308 1-479)
T4 sequence: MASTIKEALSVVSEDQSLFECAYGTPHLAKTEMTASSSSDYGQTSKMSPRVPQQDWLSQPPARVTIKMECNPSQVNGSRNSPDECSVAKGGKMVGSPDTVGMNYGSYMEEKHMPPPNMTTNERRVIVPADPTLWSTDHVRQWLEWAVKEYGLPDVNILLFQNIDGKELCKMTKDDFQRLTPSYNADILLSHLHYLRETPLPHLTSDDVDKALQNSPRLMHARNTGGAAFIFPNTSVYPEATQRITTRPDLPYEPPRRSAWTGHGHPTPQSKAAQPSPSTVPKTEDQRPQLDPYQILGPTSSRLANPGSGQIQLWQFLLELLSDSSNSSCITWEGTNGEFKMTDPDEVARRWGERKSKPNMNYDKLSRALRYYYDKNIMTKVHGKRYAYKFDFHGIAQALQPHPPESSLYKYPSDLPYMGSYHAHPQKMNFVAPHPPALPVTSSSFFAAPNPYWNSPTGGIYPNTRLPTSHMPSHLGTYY
In short: as §1

ELF1 = ELF1 (Homo sapiens, UniProt P32519 1-619)
Sequence of ELF1 (P32519 whole entry): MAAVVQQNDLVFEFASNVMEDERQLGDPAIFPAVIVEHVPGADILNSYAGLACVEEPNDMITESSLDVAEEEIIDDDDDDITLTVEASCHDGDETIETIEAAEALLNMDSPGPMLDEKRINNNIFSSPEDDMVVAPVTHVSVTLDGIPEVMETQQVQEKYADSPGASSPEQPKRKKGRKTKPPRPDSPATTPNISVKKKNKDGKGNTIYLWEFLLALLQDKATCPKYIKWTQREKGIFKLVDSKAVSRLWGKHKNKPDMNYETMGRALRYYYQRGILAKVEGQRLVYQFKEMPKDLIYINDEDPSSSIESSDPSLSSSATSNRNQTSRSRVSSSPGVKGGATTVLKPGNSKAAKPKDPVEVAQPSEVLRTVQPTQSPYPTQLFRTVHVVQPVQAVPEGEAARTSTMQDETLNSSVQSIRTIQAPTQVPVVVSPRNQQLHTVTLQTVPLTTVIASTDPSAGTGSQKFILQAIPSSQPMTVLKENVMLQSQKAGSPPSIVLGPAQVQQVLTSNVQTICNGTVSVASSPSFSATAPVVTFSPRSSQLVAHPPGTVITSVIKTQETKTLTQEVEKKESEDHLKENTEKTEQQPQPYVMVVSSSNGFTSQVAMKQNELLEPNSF
In short: as §1

EHF = molecular target: T5, EHF (Homo sapiens, UniProt Q9NZC4 1-300)
T5 sequence: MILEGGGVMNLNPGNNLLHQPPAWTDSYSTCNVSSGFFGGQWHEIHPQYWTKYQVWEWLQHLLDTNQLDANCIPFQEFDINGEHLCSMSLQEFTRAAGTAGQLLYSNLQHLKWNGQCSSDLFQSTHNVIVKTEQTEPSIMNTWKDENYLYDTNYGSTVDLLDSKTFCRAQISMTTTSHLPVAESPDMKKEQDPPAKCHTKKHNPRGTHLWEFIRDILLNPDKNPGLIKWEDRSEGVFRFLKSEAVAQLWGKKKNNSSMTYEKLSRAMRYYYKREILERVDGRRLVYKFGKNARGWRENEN
In short: as §1

SPI1 = SPI1 (Homo sapiens, UniProt P17947 1-270)
In short: as §1

SPIB = SPIB (Homo sapiens, UniProt Q01892 1-262)
Sequence of SPIB (Q01892 whole entry): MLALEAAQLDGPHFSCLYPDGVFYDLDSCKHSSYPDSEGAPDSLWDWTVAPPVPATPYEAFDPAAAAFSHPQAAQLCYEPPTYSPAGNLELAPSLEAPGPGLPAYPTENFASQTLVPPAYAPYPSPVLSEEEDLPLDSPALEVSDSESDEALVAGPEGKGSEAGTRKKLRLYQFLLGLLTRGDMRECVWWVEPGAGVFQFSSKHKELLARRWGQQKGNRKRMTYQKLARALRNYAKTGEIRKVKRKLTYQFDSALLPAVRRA
In short: as §1

ELK3 = molecular target: T6, ELK3 (Homo sapiens, UniProt P41970 1-407)
T6 sequence: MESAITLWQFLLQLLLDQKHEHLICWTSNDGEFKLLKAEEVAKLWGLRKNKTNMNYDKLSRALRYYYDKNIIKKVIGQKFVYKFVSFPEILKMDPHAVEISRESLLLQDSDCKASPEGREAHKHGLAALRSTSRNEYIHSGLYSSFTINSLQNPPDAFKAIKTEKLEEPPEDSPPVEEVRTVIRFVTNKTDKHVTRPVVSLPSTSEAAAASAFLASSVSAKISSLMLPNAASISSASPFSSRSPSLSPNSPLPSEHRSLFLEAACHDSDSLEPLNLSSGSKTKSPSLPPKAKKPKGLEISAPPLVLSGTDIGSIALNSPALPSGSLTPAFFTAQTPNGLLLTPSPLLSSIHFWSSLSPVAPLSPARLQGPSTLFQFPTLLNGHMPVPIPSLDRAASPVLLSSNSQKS
In short: as §1

Sequence | binding signal (FLI1) | binding signal (ELK1) | binding signal (GABPA) | binding signal (ERG) | binding signal (ELF1) | binding signal (EHF) | binding signal (SPI1) | binding signal (SPIB) | binding signal (ELK3)
GCATCC | 1.55 fold enrichment (6-mer frequency, TF over GST control) | 1.67 fold enrichment (6-mer frequency, TF over GST control) | 1.36 fold enrichment (6-mer frequency, TF over GST control) | 1.68 fold enrichment (6-mer frequency, TF over GST control) | 1.44 fold enrichment (6-mer frequency, TF over GST control) | 1.55 fold enrichment (6-mer frequency, TF over GST control) | 1.47 fold enrichment (6-mer frequency, TF over GST control) | 1.6 fold enrichment (6-mer frequency, TF over GST control) | 1.7 fold enrichment (6-mer frequency, TF over GST control)
TGTATC | 1.65 fold enrichment (6-mer frequency, TF over GST control) | 1.39 fold enrichment (6-mer frequency, TF over GST control) | 1.45 fold enrichment (6-mer frequency, TF over GST control) | 1.39 fold enrichment (6-mer frequency, TF over GST control) | 1.38 fold enrichment (6-mer frequency, TF over GST control) | 1.36 fold enrichment (6-mer frequency, TF over GST control) | 1.37 fold enrichment (6-mer frequency, TF over GST control) | 1.45 fold enrichment (6-mer frequency, TF over GST control) | 1.44 fold enrichment (6-mer frequency, TF over GST control)
ATTTTC | 1.47 fold enrichment (6-mer frequency, TF over GST control) | 1.35 fold enrichment (6-mer frequency, TF over GST control) | 1.46 fold enrichment (6-mer frequency, TF over GST control) | 1.46 fold enrichment (6-mer frequency, TF over GST control) | 1.31 fold enrichment (6-mer frequency, TF over GST control) | 1.49 fold enrichment (6-mer frequency, TF over GST control) | 1.56 fold enrichment (6-mer frequency, TF over GST control) | 1.41 fold enrichment (6-mer frequency, TF over GST control) | 1.31 fold enrichment (6-mer frequency, TF over GST control)
CTGGCA | 1.33 fold enrichment (6-mer frequency, TF over GST control) | 1.28 fold enrichment (6-mer frequency, TF over GST control) | 1.39 fold enrichment (6-mer frequency, TF over GST control) | 1.2 fold enrichment (6-mer frequency, TF over GST control) | 1.26 fold enrichment (6-mer frequency, TF over GST control) | 1.23 fold enrichment (6-mer frequency, TF over GST control) | 1.22 fold enrichment (6-mer frequency, TF over GST control) | 1.29 fold enrichment (6-mer frequency, TF over GST control) | 1.43 fold enrichment (6-mer frequency, TF over GST control)
TGACAC | 1.13 fold enrichment (6-mer frequency, TF over GST control) | 1.27 fold enrichment (6-mer frequency, TF over GST control) | 1.07 fold enrichment (6-mer frequency, TF over GST control) | 1.2 fold enrichment (6-mer frequency, TF over GST control) | 1.17 fold enrichment (6-mer frequency, TF over GST control) | 1.15 fold enrichment (6-mer frequency, TF over GST control) | 1.13 fold enrichment (6-mer frequency, TF over GST control) | 1.11 fold enrichment (6-mer frequency, TF over GST control) | 1.22 fold enrichment (6-mer frequency, TF over GST control)
CCGACT | 1.43 fold enrichment (6-mer frequency, TF over GST control) | 1.6 fold enrichment (6-mer frequency, TF over GST control) | 1.48 fold enrichment (6-mer frequency, TF over GST control) | 1.52 fold enrichment (6-mer frequency, TF over GST control) | 1.44 fold enrichment (6-mer frequency, TF over GST control) | 1.48 fold enrichment (6-mer frequency, TF over GST control) | 1.4 fold enrichment (6-mer frequency, TF over GST control) | 1.64 fold enrichment (6-mer frequency, TF over GST control) | 1.58 fold enrichment (6-mer frequency, TF over GST control)
TCTGTT | 1.41 fold enrichment (6-mer frequency, TF over GST control) | 1.47 fold enrichment (6-mer frequency, TF over GST control) | 1.24 fold enrichment (6-mer frequency, TF over GST control) | 1.42 fold enrichment (6-mer frequency, TF over GST control) | 1.42 fold enrichment (6-mer frequency, TF over GST control) | 1.45 fold enrichment (6-mer frequency, TF over GST control) | 1.43 fold enrichment (6-mer frequency, TF over GST control) | 1.33 fold enrichment (6-mer frequency, TF over GST control) | 1.15 fold enrichment (6-mer frequency, TF over GST control)
